The results in this text go back to PubChem BioAssay AID1026 (Columbia University Molecular Screening Center, 2008).

Calls of active or inactive are those of the source. How the calls were made is not given here.

In the experiment the target is Bifunctional epoxide hydrolase 2 (Homo sapiens) (UniProt P34913). Nature of the experiment: sEH inhibitor concentration-response potency, dose response, biochemical, human sEH, fluorescence, Infinite200 (AID 1026). As to conditions: recombinant human sEH, fluorogenic substrate, at 0.2 µM, hits give high values.
Chain of Bifunctional epoxide hydrolase 2 (Homo sapiens) (P34913 whole entry, looked up): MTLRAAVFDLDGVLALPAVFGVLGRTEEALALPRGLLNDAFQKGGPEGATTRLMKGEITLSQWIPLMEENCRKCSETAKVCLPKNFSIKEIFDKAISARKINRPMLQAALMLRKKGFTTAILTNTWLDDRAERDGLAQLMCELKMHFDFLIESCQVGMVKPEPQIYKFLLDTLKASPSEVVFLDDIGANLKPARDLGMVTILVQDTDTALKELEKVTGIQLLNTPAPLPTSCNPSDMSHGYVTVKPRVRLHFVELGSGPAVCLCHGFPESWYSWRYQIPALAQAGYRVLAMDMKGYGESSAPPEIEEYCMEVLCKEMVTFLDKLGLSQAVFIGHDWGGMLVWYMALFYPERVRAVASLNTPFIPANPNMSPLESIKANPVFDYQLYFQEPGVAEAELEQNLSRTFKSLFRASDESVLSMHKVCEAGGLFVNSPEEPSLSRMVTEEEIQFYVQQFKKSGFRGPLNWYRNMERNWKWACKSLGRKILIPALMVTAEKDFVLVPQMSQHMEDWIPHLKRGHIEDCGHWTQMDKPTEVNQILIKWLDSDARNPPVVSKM
As for `CCc1ccc(NC(=O)Nc2ccc3c(c2)N(C)C(=O)CS3)cc1`, the inhibition – broadly, the relative decrease from the control value, in per cent – was 61.2% (inactive).
For the compound `Cc1ccc(S(=O)(=O)N2CCCC(C(=O)NCCC3=CCCCC3)C2)cc1` (stereo not given), the inhibition was 35.1% (inactive).
For `Cc1ccccc1OCCCC(=O)Nc1ccc(Br)cc1`, the inhibition is 69.8% (inactive).
On to `C=CCN1C(=O)CSc2ccc(C(=O)NCCC3=CCCCC3)cc21`, for which the inhibition is 55.8% (inactive).
In the case of `CCC(C)c1ccc(NC(=O)c2cccs2)cc1` (stereo not given), the inhibition was 68% (inactive).
In the case of `O=C(NC1CCCCCCC1)C1CCN(c2nc3ccccc3o2)CC1`, the inhibition is 73.5% (inactive).
The same measure for `O=C(NCc1cccs1)C1CCC(CNS(=O)(=O)c2ccc(Br)s2)CC1` (stereo not given): 62.3% (inactive); for `O=C(NCCc1c[nH]c2ccccc12)C1CCC(Cn2c(=S)[nH]c3ccccc3c2=O)CC1` (stereo not given): 72.7% (inactive); for `CCc1c(C)nc2ncnn2c1N1CCC(C(=O)NCc2ccc3c(c2)OCO3)CC1`: 41% (inactive).
For the compound `O=C(NCc1ccc2c(c1)OCO2)C1CCN(Cc2cnn(-c3ccccc3)c2-n2cccc2)CC1`, the inhibition was 57.2% (inactive).
In the case of `Cc1ccc(NC(=O)NCCCc2ccccc2)cc1`, the inhibition is 48.7% (inactive).
Under `CCc1c(C)nc2ncnn2c1N1CCC(C(=O)Nc2ccc(C)cc2)CC1` stands 44.3% (inactive).
As to `CC(NC(=O)CSc1nnc(-c2cccc(S(=O)(=O)N3CCCCC3)c2)o1)C12CC3CC(CC(C3)C1)C2` (stereo not given), the inhibition is 66% (inactive).
In the case of `CCCCC(CC)CNC(=O)C1CCCN(S(=O)(=O)c2cnc[nH]2)C1` (stereo not given), the inhibition is 49.9% (inactive).
The same measure for `CCOc1ccc(NC(=O)N2CCC(c3ccc(C)cc3)C2)cc1` (stereo not given): 50.5% (inactive); for `CCOc1ccc(NC(=O)NCCCSC2CCCCC2)cc1`: 54.6% (inactive); for `O=C(Nc1ccc2c(c1)OCCO2)NC12CC3CC(CC(C3)C1)C2`: 72.8% (inactive).
Take `CC1CCCN(S(=O)(=O)c2ccc(NC(=O)c3cccc(-n4cnnn4)c3)cc2)C1` (stereo not given): the inhibition was 59% (inactive).
As for `CCC(C)[C@H](NC(=O)NCc1ccccc1Cl)C(=O)OC` (stereo not given in full), the inhibition was 48.1% (inactive).
Turning to `CCN(CCNC(=O)C1CCN(Cc2nc(-c3cccc(Cl)c3)oc2C)CC1)c1ccccc1`, the inhibition is 45.4% (inactive).
On to `O=C(Nc1cccc(F)c1)NC1CCCCC1`, for which the inhibition was 51.9% (inactive).
For the compound `O=C(N/N=C/c1ccc(O)cc1)c1csc2ccccc12`, the inhibition was 54.5% (inactive).
Regarding `O=C(Cc1ccc(Cl)cc1)Nc1ccc(N2CCN(C(=O)c3ccco3)CC2)c(Cl)c1`, the inhibition is 64.8% (inactive).
For `COCCNC(=O)CN1CCC(NC(=O)Nc2ccc(C(F)(F)F)cc2)CC1`, the inhibition was 54.7% (inactive).
The same measure for `COc1ccc(/C=N/NC(=O)c2ccc(COc3ccccc3Cl)o2)cc1`: 55.4% (inactive); for `O=C(Nc1ccc2c(c1)nc1n2CCN(Cc2ccccc2)C1)NC1CCCCC1`: 58.4% (inactive).
For `COc1ccc(OC)c(/C=N/NC(=O)c2csc3ccccc23)c1`, the inhibition is 51.1% (inactive).
Consider `O=C(c1ccc2c(=O)n(Cc3ccc4c(c3)OCO4)c(=S)[nH]c2c1)N1CCCCC1`, for which the inhibition is 47.4% (inactive).
For the compound `COc1ccc(NC(=O)N2CCC(c3nc(-c4cccs4)no3)CC2)cc1`, the inhibition is 62.9% (inactive).
Regarding `CC1CCCN(S(=O)(=O)c2ccc(C(=O)Nc3nnc(-c4ccccc4Cl)o3)cc2)C1` (stereo not given), the inhibition was 58% (inactive).
With `CC(=O)N1CCN(c2ccc(NC(=O)COc3ccc(Cl)cc3Cl)cc2)CC1`, the inhibition was 38.5% (inactive).
Take `O=C(NC1CCCCC1)NC1CC2CCC(C1)N2Cc1nnnn1Cc1ccc2c(c1)OCO2` (stereo not given): the inhibition is 74.2% (inactive).
`CCC(CC)NC(=O)COC(=O)c1ccc(OCC(=O)Nc2ccccc2OC)c(OC)c1`: the inhibition was 48.6% (inactive).
In the case of `O=C(Nc1cccc2ccccc12)c1ccc(OC(=S)N2CCOCC2)cc1`, the inhibition is 68.8% (inactive).
As for `O=C(Nc1cccc(C(F)(F)F)c1)NC1CCCCC1`, the inhibition was 66.5% (inactive).
Take `CCCCCC(=O)Nc1ccc2oc(-c3ccncc3)nc2c1`: the inhibition is 31.2% (inactive).
On to `O=C(NCCC1=CCCCC1)c1ccc2c(c1)N(Cc1ccccc1)C(=O)CS2`, for which the inhibition is 52.3% (inactive).
Under `O=C(Nc1cnn(Cc2ccccc2)c1)NC12CC3CC(CC(C3)C1)C2` stands 59.3% (inactive); under `NS(=O)(=O)c1ccc(CNC(=O)/C=C/c2c(Cl)cccc2Cl)cc1`, 51.6% (inactive).
The same measure for `CCOC(=O)CSc1nc2ccccc2c(=O)n1CC1CCC(C(=O)NCc2ccco2)CC1` (stereo not given): 45.6% (inactive).
